About 79,000 compounds went through this panel and 15% of them were active in at least one assay; those are over-represented in the sample as a whole. A number with no mark means an inactive call. Active and inactive are the calls of the source. No stated cut-off is given here; in the data, active means growth inhibition above about 70%; inactive means the rest.
Legend:
[1] = NCI Yeast Anticancer Drug Screen. Data for the rad50 strain (AID 155);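 further: 0% = growth of vehicle-only cultures of the same strain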; conditions: S. cerevisiae rad50 strain growth inhibition, active compounds read high
How it was run: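 DNA repair mutant yeast, compound exposure, growth read-out; inhibition is taken relative to vehicle.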

[2] = NCI Yeast Anticancer Drug Screen. Data for the mec2-1 strain (AID 157); conditions: S. cerevisiae mec2-1 strain, active compounds read high
How it was run: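 Growth inhibition is read against vehicle-treated controls after compound exposure of the mec2-1 yeast strain, which is defective in DNA damage repair or cell cycle control.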

[3] = NCI Yeast Anticancer Drug Screen. Data for the sgs1 mgt1 strain (AID 161);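 further: 0% = growth of cultures given vehicle only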; conditions: S. cerevisiae sgs1 mgt1 strain, active compounds read high
How it was run: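 Yeast cells carrying a defined DNA-repair defect were exposed to test compounds. Growth inhibition was measured relative to vehicle-treated controls.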

[4] = NCI Yeast Anticancer Drug Screen. Data for the cln2 rad14 strain (AID 165);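 further: 0% = growth equal to vehicle treated cultures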; conditions: S. cerevisiae cln2 rad14 strain, active compounds read high
How it was run: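 Growth inhibition, relative to vehicle-treated controls, is the read-out. The test organism is a yeast strain with defined genetic alterations, cln2 rad14.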

[5] = NCI Yeast Anticancer Drug Screen. Data for the bub3 strain (AID 167); conditions: S. cerevisiae bub3 mutant strain, active compounds read high
How it was run: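 In this screen, a yeast mutant lacking normal mitotic checkpoint function is challenged with compound. Relative growth versus vehicle gives the inhibition value.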

[6] = NCI Yeast Anticancer Drug Screen. Data for the mlh1 rad18 strain (AID 175); conditions: S. cerevisiae mlh1 rad18 strain growth inhibition, active compounds read high
How it was run: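 Cells of a genetically altered yeast strain, deficient in DNA damage repair, were treated with compound. Their growth was then compared with that of vehicle-treated cultures to give inhibition.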

[7] = at 5.0 µM (retest, dose inferred, filed as 0.5)
[8] = at 50.0 µM (retest, dose inferred, filed as 5.0)

SMILES	growth inhibition [1, 7]	growth inhibition [1, 8]	growth inhibition ([1]; at 50.0 µM)	growth inhibition [2, 7]	growth inhibition [2, 8]	growth inhibition ([2]; at 50.0 µM)	growth inhibition [3, 7]	growth inhibition [3, 8]	growth inhibition ([3]; at 50.0 µM)	growth inhibition [4, 7]	growth inhibition [4, 8]	growth inhibition ([4]; at 50.0 µM)	growth inhibition [5, 7]	growth inhibition [5, 8]	growth inhibition ([5]; at 50.0 µM)	growth inhibition [6, 7]	growth inhibition [6, 8]	growth inhibition ([6]; at 50.0 µM)
CCCCCCCCCc1cccc(N2C(N)=NC(N)=NC2(C)C)c1	99% (active)	88% (active)	99.3% (active)	100% (active)	28%	99.6% (active)	99% (active)	42%	99.6% (active)	99% (active)	19%	99% (active)	98% (active)	12%	99.4% (active)	99% (active)	29%	99.4% (active)
CCOC(=O)[C@@H](F)[C@H](Br)C(=O)OCC	86% (active)	99% (active)	89.2% (active)	58%	100% (active)	93.2% (active)	75% (active)	100% (active)	88.4% (active)	55%	100% (active)	89.2% (active)	88% (active)	100% (active)	84.7% (active)	80% (active)	99% (active)	93.2% (active)
Cc1c[n+](CC(=O)c2ccc(I)cc2)c(C)s1	0%	13%	-16.2%	-1%	2%	4.1%	-1%	12%	-2.85%	-4%	-5%	46.3%	-2%	9%	1.7%	-2%	-2%	16.8%
Oc1ccc(CNC2CCCCC2)cc1	-4%	4%	70.8% (active)	-13%	-20%	31.2%	-5%	10%	79.8% (active)	-2%	-11%	50.5%	-14%	-20%	37.4%	1%	-25%	46.9%
COC(=O)C1=C(C)NC(C)=C(C(=O)OC)C1c1ccc(NCc2ccccc2)c([N+](=O)[O-])c1	4%	59%	16.9%	0%	53%	3.65%	-1%	73% (active)	12.3%	0%	74% (active)	0.55%	1%	68%	6.45%	0%	71% (active)	40.1%
CCCCCCCCCCCCCCCCN[Si](NCCCCCCCCCCCCCCCC)(NCCCCCCCCCCCCCCCC)NCCCCCCCCCCCCCCCC	97% (active)	96% (active)	85.5% (active)	99% (active)	96% (active)	83.4% (active)	99% (active)	96% (active)	88.2% (active)	98% (active)	95% (active)	85.5% (active)	99% (active)	97% (active)	86% (active)	97% (active)	95% (active)	83.9% (active)
CC12CCCCC1CCC(Br)C2=O (configuration not stated)	-115%	-2%	59%	-40%	-18%	41.5%	-51%	22%	70.2% (active)	-50%	-35%	-17.7%	-57%	-34%	13.1%	-128%	-55%	61.6%
N#Cc1c(N)nc2c(N=Nc3ccccc3)c(N)nn2c1Nc1ccccc1	-2%	38%	51.5%	-2%	39%	16.4%	19%	85% (active)	79.2% (active)	1%	5%	16.4%	-5%	31%	-30.6%	-4%	55%	76.1% (active)
COc1ccc2c(c1)CCn1c(C)c(COC(=O)NC(C)C)c(COC(=O)NC(C)C)c1-2	17%	98% (active)	88.7% (active)	0%	98% (active)	92.3% (active)	33%	98% (active)	89.2% (active)	10%	97% (active)	90.3% (active)	15%	98% (active)	88.7% (active)	17%	98% (active)	87.7% (active)

Source: PubChem BioAssay (NCI)
